Measured values taken from PubChem BioAssay AID686964 (The Scripps Research Institute Molecular Screening Center, 2013).
The campaign covered roughly 370,000 compounds. About 1,100 (0.3%) were called active. Cut-off read from the data, not from the text of the source: active = inhibition above about 13%; inactive = the rest. What follows is part of a selection rich in actives, with near analogues and random picks from the rest.

molecular target: Methyl-CpG-binding domain protein 2 (Homo sapiens) (UniProt Q9UBB5); assay: inhibitors of MBD2 binding to methylated DNA, primary screen, biochemical, TR-FRET, DNA-binding domain, human (AID 686964); conditions: MBD2 binding to methylated oligonucleotide, at 4.4 µM, stronger effect = higher value
Sequence (Q9UBB5 whole entry, looked up, the tested form may be a part): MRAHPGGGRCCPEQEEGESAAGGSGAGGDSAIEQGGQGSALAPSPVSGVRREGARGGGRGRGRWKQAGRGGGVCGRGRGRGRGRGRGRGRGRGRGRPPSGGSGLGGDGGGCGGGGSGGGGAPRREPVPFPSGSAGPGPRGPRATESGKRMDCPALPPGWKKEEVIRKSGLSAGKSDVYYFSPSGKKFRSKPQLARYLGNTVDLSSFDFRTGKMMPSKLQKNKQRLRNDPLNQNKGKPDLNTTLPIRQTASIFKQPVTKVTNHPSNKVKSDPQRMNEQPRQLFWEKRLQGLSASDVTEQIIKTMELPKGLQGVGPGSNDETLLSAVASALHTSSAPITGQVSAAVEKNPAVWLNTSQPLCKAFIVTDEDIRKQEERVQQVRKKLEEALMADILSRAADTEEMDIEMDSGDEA

inhibition, active:
COC(=O)c1c(NC(=O)c2ccc(S(=O)(=O)N3CCOCC3)cc2)sc2c1CCN(C(C)C)C2 13.3%
CN(C)[C@@H]1C(=O)C(C(N)=O)=C(O)[C@@]2(O)C(=O)C3=C(O)c4c(O)ccc(Cl)c4[C@@H](O)[C@H]3C[C@@H]12 17.8%
CCOc1ccc(NC(=O)c2cc(C)nc3ccccc23)cc1 16.2%
COc1ccc(CNC(=O)c2c[nH]c3c(OC)cc(OC)cc3c2=O)cc1 23.4%
COC(=O)c1cn(C)c2ccc(S(=O)(=O)N3CC(C)CC(C)C3)cc2c1=O (stereo unspecified) 21.1%
CN(C)CCNC(=O)c1ccc(Cl)c2cc3ccccc3nc12 51.2%
CO/N=C(/CS(=O)(=O)c1ccc(Br)cc1)c1ccc(OC)cc1 14%
CCOc1ccc(-n2c(SCC(=O)Nc3ccc(OC)cc3)nc3sc4c(c3c2=O)CCN(C)C4)cc1 23.5%
CC(C)Oc1ccc(C2NC(=O)NC2=O)cc1 (stereo unspecified) 15.2%
CN(C(=O)COC(=O)c1cc(-c2ccco2)nc2ccccc12)C1CCS(=O)(=O)C1 (stereo unspecified) 17.8%
CCOc1cc(-c2noc(CCCC(=O)NC3CCCCC3)n2)ccc1OC 20.2%

inhibition, inactive:
CCOC(=O)C1CCCN(C(=O)c2ccc(C)c(F)c2)CC1 (stereo unspecified) -3.99%
O=C(CSc1nnc(COc2ccccc2)n1-c1ccc(Cl)cc1)Nc1ccc2c(c1)OCO2 3.27%
CC1CCCN(CCOCCOc2ccccc2-c2ccccc2)C1 (stereo unspecified) -4.99%
N#Cc1ccccc1CN1C(=O)S/C(=C/c2cccn2-c2cccc(C(=O)O)c2)C1=O 10.6%
O=C(CNS(=O)(=O)c1ccccc1F)N1CCN(c2ccccn2)CC1 -1.19%
CCOC(=O)c1c(C)[nH]c(C(=O)NCCN2CCOCC2)c1C 4.74%
O=C(CNC(=O)OCc1ccccc1)NC1CCCCNC1=O (stereo unspecified) 0.98%
COC(=O)c1ccc2nc(-c3ccc(Cl)cc3)c(Cc3cccc(F)c3)n2c1 2.68%
Nc1ncnc2c1ncn2[C@@H]1O[C@H](C(=O)N[C@@H](CCc2ccccc2)C(=O)N2CCCN(Cc3cccs3)CC2)[C@@H](O)[C@H]1O 1.63%
NC(=O)c1ncn([C@@H]2O[C@H](C(=O)O)[C@@H](O)[C@H]2O)n1 2.1%
Cc1ccc(S(=O)(=O)N(CCc2ccccc2)c2ccc3c(c2)C2CC3CCN2C(=O)OCc2ccccc2)cc1 (stereo unspecified) -6.75%
COc1cccc(/C=C2\CC3(OC(C)=O)CCCN2C3)c1 (stereo unspecified) 1.18%
COC(=O)C(=Nc1ccccc1)/C(C(=O)C(=O)N(C)c1ccccc1)=C(\O)c1ccc(Cl)cc1 -5.32%
COCCNC(=O)c1cc2c(Br)ccc(Br)c2nc1N 1.97%
CCOC(=O)C1CCN(C(=O)C(C)(C)NC(=O)Nc2ccccc2Cl)CC1 1.47%
O=C(NCCCc1ccccc1)[C@H](Cc1ccccc1)NC1(C(=O)NCCc2c[nH]c3ccccc23)CCC1 -4.2%
COC(=O)c1cccc(NS(C)(=O)=O)c1 -3.55%
CCOC(=O)N1CCN(C(=O)C[C@H]2C[C@@]3(C(=O)OC)C(=C[C@H](C4CCCC4)O[C@@H]3C)N(Cc3ccccc3)C2=O)CC1 -8.2%
CCOC(=O)c1ccccc1NC(=O)COC(=O)CCC(=O)N1CCOCC1 3.48%
Cc1ccc(CN2CCNC(=O)C2CC(=O)NCc2csc(C(C)C)n2)cc1 (stereo unspecified) 0.13%
O=S1(=O)c2c(cccc2N2CCSCC2)Oc2ccccc2CN1Cc1cn(Cc2ccc(F)cc2)nn1 -0.08%
CCC(C)n1[nH]c(=O)c2c(C)cc(C)nc21 (stereo unspecified) -4.79%
COc1ccc(NS(=O)(=O)c2cc3c(cc2C)N(C(C)=O)CCO3)cc1 -5.65%
CN(C)Cc1cn(-c2ccc(-c3noc4c3C(=O)N(CC(=O)N3CCOCC3)CC4)cc2)nn1 -2.86%
Cn1cnnc1Sc1ccc(CN2CCN(C3CCCC3)C(CCO)C2)o1 (stereo unspecified) -4.49%
O=C(c1c[nH]c2ccccc12)N1CCC(Oc2cccnc2)CC1 -6.13%
COc1ccnc(NC(=S)N2CCN(c3ncc(C(F)(F)F)cc3Cl)CC2)c1 6.09%
COc1cccc(CNC(=O)CNS(=O)(=O)c2ccc3nc(C)sc3c2)c1OC 3.15%
COC(=O)c1ccc2nc(-c3ccc(F)cc3)c(Cc3ccc(C)cc3)n2c1 3.12%
O=C(CCCCCN1C(=O)C2C3C=CC(C3)C2C1=O)Nc1ccccc1 (stereo unspecified) -6.87%
COC(=O)c1cc2c(c3c4ccccc4n(S(=O)(=O)c4cccc(C)c4)c13)C(=O)N(Cc1ccccc1)C2 0.83%
Cc1ccc(NC(=O)Cc2cccc(F)c2)c(S(=O)(=O)N2CCOCC2)c1 -5.33%
CCOc1ccccc1CN1CCN(C2CCC2)CC1CCO (stereo unspecified) -1.77%
c1coc(CCNc2ncnc3ccc(-c4ccc5c(c4)OCO5)cc23)c1 -2.55%
CCC12CN3CC(CC)(CN(C1)C31C(=O)N(C)c3ccc(C)cc31)C2=O (stereo unspecified) -7.87%
C[C@H](O)[C@@H]1CN2CCc3ccc(-c4ccc5c(c4)OCO5)cc3[C@@H]2C[C@@H]1N(C)C(=O)C1CCCCC1 -1.38%
Cc1cc(OCc2cc(C(=O)NCc3cc(C(C)C)no3)no2)cc(C)c1Cl 4.94%
O=C(O)Cn1cnc2c(NCc3ccccc3)ncnc21 -3.02%
CC(OC(=O)c1ccc(S(=O)(=O)N2CCOCC2)cc1)c1ccccc1 (stereo unspecified) 5.42%
COc1ccc(CSc2nnc(-c3cccc(C)c3)n2C)cc1 0%
CCOC(=O)C1CCN(C(=O)C(C)(C)NC(=O)Nc2ccc(F)c(F)c2)CC1 -0.53%
Cc1ccc(C(=O)NNC(=O)c2ccncc2)cc1S(=O)(=O)N1CCCCC1 -3.54%
CNC(=O)Nc1cc(C(C)(C)C)no1 3.32%
O=C(O)CCn1c(O)c(C=C2N=c3ccccc3=N2)sc1=S -4.63%
COc1ccc(C2NC(=O)N(C)C(C)=C2[N+](=O)[O-])cc1 (stereo unspecified) 0.13%
